mHTT-CaM PPI inh = inhibitors of human mutant huntingtin-calmodulin interaction; P42858; AlphaScreen His-mHTT/GST-CaM binding, luminescence; inhibition, % at 15 µM; hit rate 3.6% among 190,000;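 note: 0% = both proteins with DMSO and 100% = one protein alone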
Pf apPOL block = Pf-apPOL DNA polymerase inhibition; AID 1794808; Recombinant Pf-apPOL, molecular beacon fluorescence, 1.5 h; hit rate 0.25% among 210,000; inhibition, % at 10 µM
Starred values were filed as active, the others as inactive. The list is not random: actives were taken first. Their share in the collection is about 3.6%. Cut-off read from the data, not from the text of the source: active = inhibition above about 50%; inactive = the rest.

Results for O=C(NCc1cccs1)C1CCCN(c2nnc3ccc(Cl)cn23)C1 (configuration not stated) ?
mHTT-CaM PPI inh: 10; Pf apPOL block: -1

How did Cc1ccc(/C=C2\N=C(c3cccc(F)c3)OC2=O)cc1 do in these assays?
mHTT-CaM PPI inh: 6; Pf apPOL block: 63*

What do the screens show for `CCCN(C)C(=O)c1cc(-c2cccc(C)c2)on1`?
mHTT-CaM PPI inh: -16; Pf apPOL block: -4

Results for O=C(NC1CCCCC1)C1c2ccccc2C(=O)N1C1CCCCC1 (configuration not stated) ?
mHTT-CaM PPI inh: 9; Pf apPOL block: -4

What do the screens show for `O=C(c1ccccc1)N1CCN(c2[nH]ncc2-c2ccccc2)CC1`?
mHTT-CaM PPI inh: 77*; Pf apPOL block: -4

How did O=C(Cc1ccccc1Cl)N1CCC2(C1)C(=O)Nc1ccccc12 (configuration not stated) do in these assays?
mHTT-CaM PPI inh: 1; Pf apPOL block: -6

Results for CCN1c2cc(C)ccc2-n2cccc2C12CCN(C(=O)NC1CCCC1)CC2 ?
mHTT-CaM PPI inh: 72*; Pf apPOL block: -6

How did COc1ccc(C=C2Oc3cc(OC(=O)c4cccs4)ccc3C2=O)c(OC)c1OC do in these assays?
mHTT-CaM PPI inh: 3; Pf apPOL block: -4

What do the screens show for `O=[N+]([O-])c1ccccc1C=Nc1ccc2nc(-c3ccccc3)[nH]c2c1`?
mHTT-CaM PPI inh: 32; Pf apPOL block: -10

How did CC(=O)N(C)c1ccc(OCC(O)Cn2c3ccccc3c3ccccc32)cc1 (configuration not stated) do in these assays?
mHTT-CaM PPI inh: 73*; Pf apPOL block: -10

What do the screens show for `Cc1cc(Br)ccc1N1CCC(C(=O)N2CCSCC2)C1=O` (configuration not stated)?
mHTT-CaM PPI inh: 5; Pf apPOL block: -3

How did CC1=CC(=O)C(Br)=CC1=NS(=O)(=O)c1ccc(C)cc1 do in these assays?
mHTT-CaM PPI inh: 64*; Pf apPOL block: -9

How did Cc1cc(C(=O)N2CCN(Cc3c(C)noc3C)CC2)c(C)o1 do in these assays?
mHTT-CaM PPI inh: -6; Pf apPOL block: -6

Results for Cc1ccc(C)c(CNC(=O)c2ccc(-c3cccnc3)nc2)c1 ?
mHTT-CaM PPI inh: -4; Pf apPOL block: 3

Results for COc1ccc(C=C2Oc3c(ccc(O)c3CN3CCC(C)CC3)C2=O)c(OC)c1 ?
mHTT-CaM PPI inh: 6; Pf apPOL block: -11

How did COc1cc(C2CC(=O)Nc3n[nH]c(-c4ccccc4)c32)cc(OC)c1OC (configuration not stated) do in these assays?
mHTT-CaM PPI inh: 100*; Pf apPOL block: -5

Results for COc1cccc(C2=NN(C(=O)CN(C)C(C)=O)C(c3ccc(F)cc3)C2)c1 (configuration not stated) ?
mHTT-CaM PPI inh: 17; Pf apPOL block: -2

What do the screens show for `CC(C)(C)C(=O)c1sc2sc(C(=O)C(C)(C)C)c(N)c2c1N`?
Pf apPOL block: 4

What do the screens show for `COc1cc(C(CCN2CCCC(C)C2)c2c(OC)cc(OC)c3c(-c4ccccc4)cc(=O)oc23)cc(OC)c1OC` (configuration not stated)?
mHTT-CaM PPI inh: 87*; Pf apPOL block: -9

How did Cc1ccc2c(c1)c1c3n2CCN(C(=O)CN2CCN(C(=O)c4ccco4)CC2)C3CCC1 (configuration not stated) do in these assays?
mHTT-CaM PPI inh: 57*; Pf apPOL block: -1

What do the screens show for `CCNC(=O)C1Cc2ccc(OC)cc2N2CCN(c3ccc(C)cc3)CC12` (configuration not stated)?
mHTT-CaM PPI inh: 64*; Pf apPOL block: 1

Results for Cc1cccc(C(=O)N2CCc3nc(-c4ccccc4)ncc3C2)c1 ?
mHTT-CaM PPI inh: -4; Pf apPOL block: -2

Results for Cc1nc2c(c(=O)n1CC(=O)Nc1ccc3c(c1)CCC3)CCN(Cc1ccccc1)C2 ?
mHTT-CaM PPI inh: -10; Pf apPOL block: -5

How did Cc1ccc(-c2cc(-c3ccccc3)nc(SCC(=O)Nc3ncccn3)c2C#N)cc1 do in these assays?
mHTT-CaM PPI inh: 20; Pf apPOL block: -4

How did CCOc1ccc(Nc2c([N+](=O)[O-])cc([N+](=O)[O-])c3cccnc23)cc1 do in these assays?
mHTT-CaM PPI inh: 29; Pf apPOL block: -6

Results for Cc1cc(C)c(-c2noc(C)n2)c(NC(=O)c2ccccc2C)n1 ?
mHTT-CaM PPI inh: -7; Pf apPOL block: 0

Results for COCCn1cc2c3c(cccc31)CN(C(=O)COc1ccc(F)cc1)CC2 ?
mHTT-CaM PPI inh: 56*; Pf apPOL block: -2

Results for Clc1ccc(-c2csc(=Nc3ccccc3)n2CCCN2CCOCC2)cc1 ?
mHTT-CaM PPI inh: 98*; Pf apPOL block: -6

What do the screens show for `CC(C)CC(=O)N1CCC2(CC1)CC(=O)c1ccccc1O2`?
mHTT-CaM PPI inh: 0; Pf apPOL block: -7

What do the screens show for `Cc1ccc(C(C(=O)Nc2ccc(C(C)C)cc2)N(Cc2ccco2)C(=O)c2cnccn2)cc1` (configuration not stated)?
mHTT-CaM PPI inh: 69*; Pf apPOL block: -9

Screening data from PubChem BioAssay.
